BLM helicase inh-1: qHTS Assay for Inhibitors of Bloom's syndrome helicase (BLM); RecQ-like DNA helicase BLM (Homo sapiens), P54132; 350,000 compounds, 0.2% hits; Potency, µM (doses to about 56.1 µM), for inactives: at the top dose activity change, negative = inhibition, hits mostly inhibitors; AID 2528, 2010; recombinant BLM DNA unwinding, fluorescence dequenching;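 note: plate controls were vehicle for no effect and no enzyme for full effect; nearly all actives have a fitted effect of over 35% in size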
TRb SRC2 PPI: qHTS for Inhibitors of the Interaction of Thyroid Hormone Receptor and Steroid Receptor Coregulator 2; Thyroid hormone receptor beta (Homo sapiens), P10828; TRbeta-SRC2 peptide binding, fluorescence polarization; receptor liganded with 1 µM T3; Potency, µM (top dose mostly 106 µM), inactives show at the top dose activity change, negative = inhibition, most hits filed as inhibitors; 280,000 compounds, 0.065% hits; AID 1469, 2008;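 note: plate controls were bound peptide for no effect and peptide without receptor for full effect; nearly all actives have a fitted effect of over 50% in size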
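Decrease in fluorescence polarization of 20 nM Texas Red SRC2 coactivator peptide flagged inhibition of its binding to 0.6 uM TRb LBD; 1 uM T3 included, incubation 5 hr, ex 555/em 632 nm.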
WRN helicase inh-1: qHTS for Inhibitors of WRN Helicase; 360,000 compounds, 0.46% hits; AID 651768, 2012; Bifunctional 3'-5' exonuclease/ATP-dependent helicase WRN (Homo sapiens), Q14191; WRN helicase unwinding, fluorescent forked duplex, kinetic; Potency, µM (titrated, usually from 114 µM), without a hit: top-dose activity change, negative = inhibition, most hits filed as inhibitors; note: % is set by controls: 0 for no effect and ±100 for the full control effect; nearly all actives have a fitted effect of over 55% in size
Target sequence (Q14191 whole entry, looked up): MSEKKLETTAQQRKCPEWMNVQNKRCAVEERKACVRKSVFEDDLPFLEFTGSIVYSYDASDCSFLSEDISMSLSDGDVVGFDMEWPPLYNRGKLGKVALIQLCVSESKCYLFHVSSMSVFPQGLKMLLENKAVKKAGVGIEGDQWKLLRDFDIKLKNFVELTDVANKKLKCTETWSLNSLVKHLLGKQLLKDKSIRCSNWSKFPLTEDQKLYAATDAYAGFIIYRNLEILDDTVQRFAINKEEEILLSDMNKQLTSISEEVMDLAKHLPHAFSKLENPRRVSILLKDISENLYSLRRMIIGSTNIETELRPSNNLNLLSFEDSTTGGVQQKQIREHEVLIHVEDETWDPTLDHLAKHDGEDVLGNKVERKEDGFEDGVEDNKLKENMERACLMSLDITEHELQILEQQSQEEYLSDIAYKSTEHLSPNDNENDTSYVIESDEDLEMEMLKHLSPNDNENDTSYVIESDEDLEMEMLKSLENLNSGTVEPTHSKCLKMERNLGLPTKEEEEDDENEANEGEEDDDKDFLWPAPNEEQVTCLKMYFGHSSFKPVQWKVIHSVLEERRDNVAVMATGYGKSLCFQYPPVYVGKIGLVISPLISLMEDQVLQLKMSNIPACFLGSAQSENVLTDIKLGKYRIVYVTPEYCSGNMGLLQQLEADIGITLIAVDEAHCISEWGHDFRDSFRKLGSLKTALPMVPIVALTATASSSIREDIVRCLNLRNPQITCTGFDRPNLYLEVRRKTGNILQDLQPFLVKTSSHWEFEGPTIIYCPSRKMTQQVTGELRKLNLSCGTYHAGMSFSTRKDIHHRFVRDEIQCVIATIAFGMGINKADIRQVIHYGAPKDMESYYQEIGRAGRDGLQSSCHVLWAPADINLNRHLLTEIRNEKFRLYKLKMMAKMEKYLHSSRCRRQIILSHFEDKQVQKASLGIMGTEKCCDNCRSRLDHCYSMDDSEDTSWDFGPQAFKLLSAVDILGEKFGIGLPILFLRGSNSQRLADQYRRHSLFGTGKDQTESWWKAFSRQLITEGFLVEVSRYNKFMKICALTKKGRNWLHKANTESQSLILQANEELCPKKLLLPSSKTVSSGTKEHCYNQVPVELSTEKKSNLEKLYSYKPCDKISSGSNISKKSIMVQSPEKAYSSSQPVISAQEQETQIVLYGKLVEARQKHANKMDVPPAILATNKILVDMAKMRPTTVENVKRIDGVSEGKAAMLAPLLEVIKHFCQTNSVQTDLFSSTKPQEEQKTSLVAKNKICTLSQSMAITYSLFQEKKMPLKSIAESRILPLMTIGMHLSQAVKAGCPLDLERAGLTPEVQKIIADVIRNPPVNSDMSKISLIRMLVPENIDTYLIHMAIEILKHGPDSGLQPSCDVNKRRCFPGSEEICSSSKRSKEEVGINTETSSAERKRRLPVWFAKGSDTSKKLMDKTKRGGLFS
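Kinetic red-fluorescence monitoring (525/598 nm) tracks WRN helicase activity after 100 nM fluorophore-quencher forked duplex and 2 mM ATP are added to 20 nM enzyme pretreated 15 min at room temperature with compound.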
TexasRed fluor: Total Fluorescence Counterscreen for Inhibitors of the Interaction of Thyroid Hormone Receptor and Steroid Receptor Coregulator 2. TRb/SRC2 Texas Red total fluorescence interference. Potency, µM (highest dose often 106 µM), without a hit: top-dose fluorescence change, negative = quenching. 280,000 compounds, 0.29% hits. AID 1479, 2009; active = well fitted curve in either direction with a large enough effect; inconclusive = small, poorly fitted or top-dose-only effect; note: % is set by controls: 0 for no effect and ±100 for the full control effect
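Flags fluorescent or light-absorbing compounds by total fluorescence, S + 2P, at 555 nm excitation and 632 nm emission. Mixture: 20 nM Texas Red SRC2 peptide, 0.6 uM human TRb LBD, 1 uM T3, 5% DMSO; compound exposure 5 h at ambient temperature.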
RECQ1 helicase: qHTS Assay for Inhibitors of RecQ-Like Dna Helicase 1 (RECQ1); RECQ1 DNA unwinding, red fluorescence kinetic read; 240,000 compounds, 0.54% hits; Potency, µM (highest dose often 57.3 µM), inactives show top-dose activity, negative = inhibition, hits mostly inhibitors; ATP-dependent DNA helicase Q1 (Homo sapiens), P46063; AID 2549, 2010;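 note: plate controls were vehicle for no effect and no enzyme for full effect; nearly all actives have a fitted effect of over 30% in size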
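RECQ1T1 50 nM; forked duplex (20 bp + 30-nt ss tails) 200 nM, ATP 2 mM final; pH 8.0, 2 mM MgCl2, 2.5 ug/ml poly(dI-dC); 15 min compound preincubation; discontinuous kinetic read over 2 h at RT.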
APE1 inh-1: qHTS Assay for Inhibitors of the Human Apurinic/apyrimidinic Endonuclease 1 (APE1); DNA repair nuclease/redox regulator APEX1 (Homo sapiens), P27695; AID 2517, 2012; 350,000 compounds, 0.35% hits; recombinant APE1, TAMRA/BHQ-2 abasic DNA cleavage fluorescence; Potency, µM (highest dose often 65.8 µM), inactives show at the top dose activity change, negative = inhibition, usual class: inhibitors;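 note: plate controls were vehicle for no effect and reference inhibitor for full effect; nearly all actives have a fitted effect of over 55% in size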
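Incision of a quenched TAMRA/BHQ-2 THF abasic-site duplex (50 nM) by 0.75 nM APE1, after 15 min compound preincubation, measured as fluorescence increase over three 60 s reads. Values normalized to buffer, DMSO and NSC13755 control wells.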
APE1 dye cs: Counterscreen for APE1 Inhibitors: Fluorescent Dye Displacement Assay | shares compounds with APE1 inh-1 | DNA fluorescent dye displacement counterscreen, fluorescence | Potency, µM (doses to about 28.5 µM), inactives show at the highest dose activity change, negative = inhibition, hits mostly inhibitors | 480 compounds, 7% hits;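 note: loss of thiazole orange fluorescence as the dye is displaced from duplex DNA; 0% = ThO with dsDNA and no compound and -100% = ThO without dsDNA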
Endo IV inh: Counterscreen for APE1 Inhibitors: qHTS Assay for Inhibitors of Endonuclease IV; shares compounds with APE1 inh-1; E. coli Endo IV, fluorogenic AP-site DNA cleavage; Potency, µM (doses to about 27.1 µM), for inactives: top-dose activity change, negative = inhibition, actives largely listed as inhibitors; 560 compounds, 4% hits;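 note: plate controls were uninhibited enzyme wells for no effect and no enzyme buffer wells for full effect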
APE1 inh-2: Confirmation qHTS Assay for Inhibitors of the Human Apurinic/apyrimidinic Endonuclease 1 (APE1); 750 compounds, 44% hits; Potency, µM (series often up to 57.1 µM), for the others: at the top dose activity change, negative = inhibition, hits mostly inhibitors; shares compounds with APE1 inh-1; purified APE1, fluorogenic abasic-site DNA cleavage; note: % is set by controls: 0 for no effect and ±100 for the full control effect; nearly all actives have a fitted effect of over 30% in size
APE1 FP: qHTS FP-Based Assay for Inhibitors of the Human Apurinic/apyrimidinic Endonuclease 1 (APE1); 480 compounds, 7% hits; Potency, µM (top dose mostly 28.5 µM), inactives show at the highest dose activity, negative = inhibition, most hits filed as inhibitors; shares compounds with APE1 inh-1; APE1 binding to TAMRA-labelled double-stranded DNA, fluorescence polarization displacement; note: % is set by controls: 0 for no effect and ±100 for the full control effect
RECQ1 inh conf: Confirmation qHTS Assay for Inhibitors of RecQ-Like Dna Helicase 1 (RECQ1) | Potency, µM (top dose mostly 229 µM), inactives show at the highest dose activity change, negative = inhibition, most hits filed as inhibitors | shares compounds with RECQ1 helicase | RECQ1 helicase DNA unwinding, fluorescence | 610 compounds, 28% hits; note: % is set by controls: 0 for no effect and ±100 for the full control effect; nearly all actives have a fitted effect of over 45% in size
ADP FP counter: Counterscreen for RECQ1 Inhibitors: ADP Fluorescence Polarization Displacement Assay; shares compounds with RECQ1 helicase; ADP fluorescence polarization displacement counterscreen; Potency, µM (doses to about 228 µM), without a hit: at the highest dose activity change, negative = inhibition, hits mostly inhibitors; 530 compounds, 27% hits; note: % is set by controls: 0 for no effect and ±100 for the full control effect; nearly all actives have a fitted effect of over 45% in size
WRN helicase inh-2: qHTS for Inhibitors of WRN Helicase: Confirmatory Assay for Cherry-picked Compounds; shares compounds with WRN helicase inh-1; WRN helicase DNA unwinding, fluorescence kinetic; Potency, µM (series often up to 57.1 µM), inactives show at the highest dose activity, negative = inhibition, actives largely listed as inhibitors; 610 compounds, 63% hits; note: nearly all actives have a fitted effect of over 65% in size
TO DNA binding: qHTS for Inhibitors of WRN Helicase: Thiazole Orange DNA Binding Counterscreen; shares compounds with WRN helicase inh-1; thiazole orange DNA binding displacement, fluorescence; Potency, µM (top dose mostly 57.1 µM), inactives show at the highest dose activity change, negative = inhibition, hits mostly inhibitors; 610 compounds, 10% hits; AID 720499, 2013;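 note: drop in dye fluorescence marks compound binding to DNA; % is set by controls: 0 for no effect and ±100 for the full control effect; nearly all actives have a fitted effect of over 60% in size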
BLM helicase inh-2: qHTS for Inhibitors of WRN Helicase: BLM Helicase Counterscreen for WRN Inhibitors; shares compounds with WRN helicase inh-1; Recombinant BLM helicase DNA unwinding, red fluorescence; Potency, µM (top dose mostly 57.1 µM), for inactives: at the top dose activity change, negative = inhibition, actives largely listed as inhibitors; 610 compounds, 60% hits; note: nearly all actives have a fitted effect of over 60% in size
* = called active by the depositor; u = inconclusive; x = no result given; ! = not active in a repeat; [ ] = remark or other dose. Hits are enriched below; roughly 0.91% of the tested compounds scored in any of these assays. Unless noted, calls come from the whole dose curve; as a rule, active = well fitted curve in the direction sought with a large enough effect; inconclusive = small, poorly fitted or top-dose-only effect, or another doubt; inactive = no such curve, though single readings can be large; an effect the other way counts as inactive or inconclusive. Potency is the fitted concentration of half-maximal effect.

SMILES | BLM helicase inh-1 | TRb SRC2 PPI | WRN helicase inh-1 | TexasRed fluor | RECQ1 helicase | APE1 inh-1 | APE1 dye cs | Endo IV inh | APE1 inh-2 | APE1 FP | others
Cc1cccc(OCCn2cccc2/C=C2/C(=O)NC(=O)N(Cc3ccco3)C2=O)c1 | 25µM* | 3% | u | -11% | 8.9µM* | 7.9µM* | 0% | 5% | 13µM* | u | RECQ1 inh conf=u;ADP FP counter=-3%[91.9 µM]
Clc1cnc(Oc2ccc(Oc3ncc(Cl)cc3Cl)cc2)c(Cl)c1 | -2% | 8% | -11% | -5% | -7% | -8% | x | -1%[57.1 µM] | -11% | x
NC(Cc1cc(O)c(O)cc1O)C(=O)O (stereo not given) | x | 13% | x | 11µM*[quencher] | 0.63µM* | 0.11µM* | x | -17%[57.1 µM] | 0.79µM* | x | RECQ1 inh conf=45µM*;ADP FP counter=20µM*
O=C1NC(=O)N(c2ccc3c(c2)OCO3)C(=O)/C1=C\c1ccc(-c2ccccc2C(=O)O)o1 | -2% | -3% | 56µM* | 0% | -16% | 20µM* | 14% | -4% | 10µM* | 5%
O=C1C=CC(=O)c2c(O)cccc21 | 5.6µM* | u | x | 8.9µM*[quencher] | 4.5µM* | 0.32µM* | x | -29%[57.1 µM] | u | x | RECQ1 inh conf=7.9µM*;ADP FP counter=u
CCOP(=O)(OCC)Oc1ccc([N+](=O)[O-])cc1 | x | 7%[201 µM] | x | -4%[201 µM] | x | x | x | x | x | x
CC[C@@]1(O)C(=O)OCc2c1cc1n(c2=O)Cc2cc3ccccc3nc2-1 | 5% | -2% | x | -2% | -3% | 9% | x | -5%[57.1 µM] | -23% | x
Cc1ccc(N2C(=O)NC(=O)/C(=C/c3cnc(-c4ccccc4)nc3)C2=O)cc1C | 1% | -5% | u | 4% | -9% | -5% | x | x | x | x
COP(=O)(OC)SCn1c(=O)oc2cc(Cl)cnc21 | x | -5%[201 µM] | x | -12%[201 µM] | x | x | x | x | x | x
COc1ccc(CN2C(=O)NC(=O)/C(=C\c3ccco3)C2=O)cc1 | u | 19% | 22µM* | 11% | u | 22µM* | u | 2% | 14µM* | -8% | WRN helicase inh-2=19µM*;TO DNA binding=-14%;BLM helicase inh-2=8.6µM*
CC(=O)OCC1=C(C(=O)O)N2C(=O)C(NC(=O)CCCC(N)C(=O)O)C2SC1 (stereo not given) | u | 9% | x | -2% | 3% | 22µM* | -1%[57.1 µM] | 27%[57.1 µM] | -7% | 30%[57.1 µM]
CCc1c(C(=O)OC)ncc2[nH]c3cc(OC)c(OC)cc3c12 | x | 0% | x | -3% | -4% | -9% | x | -54%[57.1 µM] | -27% | x
CC/C(=N\OC/C=C/Cl)C1=C(O)CC(C2CCOCC2)CC1=O (stereo not given) | x | 0%[201 µM] | x | 2%[201 µM] | x | x | x | x | x | x
COc1ccccc1/C=C1\C(=O)NC(=S)N(c2ccccc2)C1=O | -2% | x | -9% | x | x | 55% | x | x | x | x
C[Si](Cn1cncn1)(c1ccc(F)cc1)c1ccc(F)cc1 | x | -1%[201 µM] | x | -1%[201 µM] | x | x | x | x | x | x
CN1C(=O)C(=Cc2ccccc2OCCOc2ccc([N+](=O)[O-])cc2)C(=O)N(C)C1=O | -3% | -2% | -17% | 0% | 0% | 6% | x | x | x | x
CC[C@@]1(O)C(=O)OCc2c1cc1n(c2=O)Cc2cc3c(NC(=O)CN)cccc3nc2-1 | -5% | -7% | 3% | -4% | 1% | 10% | x | x | x | x
Clc1ccc([C@]2(Cn3cncn3)C[C@@H](Br)CO2)c(Cl)c1 | x | -1%[201 µM] | x | -1%[201 µM] | x | x | x | x | x | x
NCCc1cc(O)c(O)cc1O | u | 40µM*! | u | 4% | 8.9µM* | 0.4µM* | u | -14%[57.1 µM] | u | 28µM*! | RECQ1 inh conf=126µM*;ADP FP counter=100µM*

Bioassay records: PubChem BioAssay, National Center for Advancing Translational Sciences (NCATS)
